Measurements published in the supplement of paper PMC11732987, “Enantioselective OTUD7B fragment discovery through chemoproteomics screening and high-throughput optimisation” (Communications Chemistry, 2025).

What was measured:
Experiment in all cases: log2 ratio of Biotin-Ahx-Ub-VS probe labelling (fragment/DMSO); higher = less target engagement (more negative = stronger competition), active = hit call of the paper (q ≤ 0.05, log2 ratio ≤ -1)
Conditions in all cases: compound concentration: 200 uM; treatment time: 3 h
USP19 = biological target: T1, USP19 (UniProt O94966)
T1 sequence (whole entry): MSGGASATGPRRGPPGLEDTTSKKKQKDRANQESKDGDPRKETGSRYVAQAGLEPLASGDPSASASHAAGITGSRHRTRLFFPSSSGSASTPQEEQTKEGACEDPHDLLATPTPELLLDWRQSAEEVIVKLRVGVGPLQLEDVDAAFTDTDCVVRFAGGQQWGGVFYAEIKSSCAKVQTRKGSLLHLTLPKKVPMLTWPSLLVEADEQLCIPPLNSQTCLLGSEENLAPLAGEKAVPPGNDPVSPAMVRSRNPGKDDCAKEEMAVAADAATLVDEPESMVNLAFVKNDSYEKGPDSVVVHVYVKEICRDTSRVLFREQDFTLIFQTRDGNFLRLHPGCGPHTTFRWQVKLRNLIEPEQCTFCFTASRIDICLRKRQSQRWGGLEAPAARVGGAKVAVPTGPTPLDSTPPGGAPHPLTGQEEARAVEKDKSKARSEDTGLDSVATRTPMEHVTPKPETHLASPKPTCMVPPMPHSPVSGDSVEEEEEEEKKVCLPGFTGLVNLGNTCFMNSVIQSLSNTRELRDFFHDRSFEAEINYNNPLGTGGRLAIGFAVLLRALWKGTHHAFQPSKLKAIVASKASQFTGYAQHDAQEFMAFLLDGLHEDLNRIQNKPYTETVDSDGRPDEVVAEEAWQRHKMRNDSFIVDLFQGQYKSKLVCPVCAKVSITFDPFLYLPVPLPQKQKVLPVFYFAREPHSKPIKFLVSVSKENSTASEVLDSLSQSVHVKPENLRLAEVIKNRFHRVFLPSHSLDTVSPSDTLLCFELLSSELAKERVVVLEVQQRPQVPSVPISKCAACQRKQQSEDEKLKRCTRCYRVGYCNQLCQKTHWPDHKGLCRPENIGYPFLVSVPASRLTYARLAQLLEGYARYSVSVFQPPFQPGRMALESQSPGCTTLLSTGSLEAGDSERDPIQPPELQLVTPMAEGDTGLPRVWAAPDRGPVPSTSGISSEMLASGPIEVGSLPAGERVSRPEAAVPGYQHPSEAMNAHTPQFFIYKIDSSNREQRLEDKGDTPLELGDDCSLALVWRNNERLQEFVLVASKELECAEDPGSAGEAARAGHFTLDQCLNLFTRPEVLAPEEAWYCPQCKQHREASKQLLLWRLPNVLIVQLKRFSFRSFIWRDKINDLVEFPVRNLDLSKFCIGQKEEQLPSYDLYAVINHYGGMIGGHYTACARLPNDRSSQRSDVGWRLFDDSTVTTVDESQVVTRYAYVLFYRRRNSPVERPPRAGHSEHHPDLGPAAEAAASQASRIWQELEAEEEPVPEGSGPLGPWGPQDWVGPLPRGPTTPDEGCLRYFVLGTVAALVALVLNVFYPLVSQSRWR
Method in brief: (§1)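 Triplicate samples of HEK293T lysate, 495 µg each, received fragment at 200 µM or vehicle for 3 h, followed by Biotin-Ahx-Ub-VS (0.5 µM final) for 1 h. After NeutrAvidin enrichment of labelled DUBs and LysC/trypsin digestion, peptides were run by diaPASEF LC-MS/MS. The values are average log2 fragment/vehicle ratios from global-median-normalised Spectronaut label-free quantities, tested by unpaired t-test on proteins having ≥2 unique peptides.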

USP24 = USP24 (UniProt Q9UPU5)
Chain of USP24 (Q9UPU5 whole entry): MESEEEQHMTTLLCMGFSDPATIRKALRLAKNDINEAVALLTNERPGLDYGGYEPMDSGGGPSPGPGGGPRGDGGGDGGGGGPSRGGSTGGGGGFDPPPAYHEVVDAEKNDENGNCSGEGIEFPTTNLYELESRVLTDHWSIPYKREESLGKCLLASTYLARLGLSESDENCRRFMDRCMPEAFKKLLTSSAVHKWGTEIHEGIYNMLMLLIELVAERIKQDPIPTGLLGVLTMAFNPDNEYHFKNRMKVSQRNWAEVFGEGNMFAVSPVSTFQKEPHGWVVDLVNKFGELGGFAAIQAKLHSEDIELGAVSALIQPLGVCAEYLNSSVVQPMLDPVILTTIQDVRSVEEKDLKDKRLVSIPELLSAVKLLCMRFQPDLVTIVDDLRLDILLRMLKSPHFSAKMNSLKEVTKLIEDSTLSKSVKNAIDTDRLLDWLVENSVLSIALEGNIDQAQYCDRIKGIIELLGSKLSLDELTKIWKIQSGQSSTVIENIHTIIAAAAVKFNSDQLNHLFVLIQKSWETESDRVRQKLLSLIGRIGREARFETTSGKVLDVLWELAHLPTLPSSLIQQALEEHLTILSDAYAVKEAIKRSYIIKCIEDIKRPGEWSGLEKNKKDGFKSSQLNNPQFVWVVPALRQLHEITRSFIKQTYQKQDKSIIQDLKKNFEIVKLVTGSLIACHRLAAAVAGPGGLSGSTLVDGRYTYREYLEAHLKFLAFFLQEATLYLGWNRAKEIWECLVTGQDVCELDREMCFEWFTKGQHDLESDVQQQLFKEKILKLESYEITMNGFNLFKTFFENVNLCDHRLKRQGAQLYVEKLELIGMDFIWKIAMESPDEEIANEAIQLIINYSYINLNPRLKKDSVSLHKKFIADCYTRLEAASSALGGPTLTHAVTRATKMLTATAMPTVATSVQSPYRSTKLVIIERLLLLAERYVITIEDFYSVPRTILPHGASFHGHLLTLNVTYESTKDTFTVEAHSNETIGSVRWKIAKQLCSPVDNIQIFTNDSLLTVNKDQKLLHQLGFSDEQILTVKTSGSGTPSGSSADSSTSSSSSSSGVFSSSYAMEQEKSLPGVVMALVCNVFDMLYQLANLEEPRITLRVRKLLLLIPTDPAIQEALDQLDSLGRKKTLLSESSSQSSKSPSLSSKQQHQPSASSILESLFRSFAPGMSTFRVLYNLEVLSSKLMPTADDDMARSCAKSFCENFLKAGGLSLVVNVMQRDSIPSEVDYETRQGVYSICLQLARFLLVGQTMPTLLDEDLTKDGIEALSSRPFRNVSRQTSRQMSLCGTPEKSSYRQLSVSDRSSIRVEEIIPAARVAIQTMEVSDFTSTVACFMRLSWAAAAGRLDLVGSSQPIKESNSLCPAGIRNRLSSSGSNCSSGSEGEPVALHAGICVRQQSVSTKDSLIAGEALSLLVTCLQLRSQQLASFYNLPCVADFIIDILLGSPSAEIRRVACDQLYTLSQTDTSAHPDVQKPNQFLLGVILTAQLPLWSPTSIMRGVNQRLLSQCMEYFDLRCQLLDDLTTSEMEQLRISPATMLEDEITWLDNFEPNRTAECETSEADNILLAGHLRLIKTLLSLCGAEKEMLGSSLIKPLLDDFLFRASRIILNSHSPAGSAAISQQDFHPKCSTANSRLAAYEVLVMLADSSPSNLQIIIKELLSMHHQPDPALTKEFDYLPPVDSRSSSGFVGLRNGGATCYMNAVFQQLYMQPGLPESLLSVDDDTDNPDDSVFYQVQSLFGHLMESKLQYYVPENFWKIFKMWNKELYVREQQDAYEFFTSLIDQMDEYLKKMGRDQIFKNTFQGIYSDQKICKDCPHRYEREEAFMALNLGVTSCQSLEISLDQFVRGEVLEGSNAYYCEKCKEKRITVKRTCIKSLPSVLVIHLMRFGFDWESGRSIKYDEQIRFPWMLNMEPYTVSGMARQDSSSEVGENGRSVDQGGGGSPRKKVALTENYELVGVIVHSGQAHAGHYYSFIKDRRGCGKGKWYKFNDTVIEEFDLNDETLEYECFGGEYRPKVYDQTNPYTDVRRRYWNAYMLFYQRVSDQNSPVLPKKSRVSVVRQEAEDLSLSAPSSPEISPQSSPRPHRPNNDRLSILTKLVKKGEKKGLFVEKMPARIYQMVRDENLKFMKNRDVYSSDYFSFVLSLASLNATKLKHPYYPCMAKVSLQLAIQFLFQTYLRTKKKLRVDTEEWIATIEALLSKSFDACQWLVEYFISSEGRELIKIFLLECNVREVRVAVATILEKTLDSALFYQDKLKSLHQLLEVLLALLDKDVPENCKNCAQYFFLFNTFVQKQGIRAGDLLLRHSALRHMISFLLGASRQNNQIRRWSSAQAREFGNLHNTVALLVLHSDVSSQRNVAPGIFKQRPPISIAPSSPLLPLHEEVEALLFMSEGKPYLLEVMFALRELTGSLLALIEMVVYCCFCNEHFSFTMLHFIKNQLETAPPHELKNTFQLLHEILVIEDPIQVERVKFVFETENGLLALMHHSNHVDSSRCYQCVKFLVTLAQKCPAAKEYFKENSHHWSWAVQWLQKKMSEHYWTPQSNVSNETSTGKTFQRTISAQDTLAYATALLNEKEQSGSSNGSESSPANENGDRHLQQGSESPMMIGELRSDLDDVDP
Method in brief: as §1

USP25 = biological target: T2, USP25 (UniProt Q9UHP3)
T2 sequence (whole entry): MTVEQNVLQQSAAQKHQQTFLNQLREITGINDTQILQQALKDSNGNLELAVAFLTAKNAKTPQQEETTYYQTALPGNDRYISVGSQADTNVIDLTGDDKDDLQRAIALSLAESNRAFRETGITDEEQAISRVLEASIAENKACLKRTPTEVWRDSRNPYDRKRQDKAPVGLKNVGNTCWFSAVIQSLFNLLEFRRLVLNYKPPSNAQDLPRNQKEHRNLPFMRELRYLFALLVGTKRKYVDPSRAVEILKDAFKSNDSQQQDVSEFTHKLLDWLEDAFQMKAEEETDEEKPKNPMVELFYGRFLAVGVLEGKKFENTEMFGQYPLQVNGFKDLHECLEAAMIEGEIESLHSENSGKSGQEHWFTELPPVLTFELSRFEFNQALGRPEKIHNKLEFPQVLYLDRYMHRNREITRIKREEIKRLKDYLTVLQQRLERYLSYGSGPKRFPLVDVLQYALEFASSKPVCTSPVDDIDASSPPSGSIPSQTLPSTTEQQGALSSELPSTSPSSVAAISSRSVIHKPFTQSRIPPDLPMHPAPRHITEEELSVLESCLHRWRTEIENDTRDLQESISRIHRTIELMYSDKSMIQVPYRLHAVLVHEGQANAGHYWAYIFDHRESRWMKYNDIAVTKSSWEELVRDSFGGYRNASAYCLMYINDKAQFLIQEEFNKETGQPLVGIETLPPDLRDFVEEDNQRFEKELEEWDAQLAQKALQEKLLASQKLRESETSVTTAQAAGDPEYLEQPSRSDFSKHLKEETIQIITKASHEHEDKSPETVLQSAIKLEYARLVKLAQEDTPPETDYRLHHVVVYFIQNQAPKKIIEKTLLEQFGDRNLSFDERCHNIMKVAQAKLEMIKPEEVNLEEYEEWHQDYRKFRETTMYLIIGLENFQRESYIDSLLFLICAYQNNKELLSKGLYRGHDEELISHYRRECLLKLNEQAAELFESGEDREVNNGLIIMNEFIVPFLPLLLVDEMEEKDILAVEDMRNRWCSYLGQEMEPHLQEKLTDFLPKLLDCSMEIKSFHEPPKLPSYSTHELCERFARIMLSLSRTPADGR
Method in brief: as §1

USP28 = biological target: T3, USP28 (UniProt Q96RU2)
T3 sequence (whole entry): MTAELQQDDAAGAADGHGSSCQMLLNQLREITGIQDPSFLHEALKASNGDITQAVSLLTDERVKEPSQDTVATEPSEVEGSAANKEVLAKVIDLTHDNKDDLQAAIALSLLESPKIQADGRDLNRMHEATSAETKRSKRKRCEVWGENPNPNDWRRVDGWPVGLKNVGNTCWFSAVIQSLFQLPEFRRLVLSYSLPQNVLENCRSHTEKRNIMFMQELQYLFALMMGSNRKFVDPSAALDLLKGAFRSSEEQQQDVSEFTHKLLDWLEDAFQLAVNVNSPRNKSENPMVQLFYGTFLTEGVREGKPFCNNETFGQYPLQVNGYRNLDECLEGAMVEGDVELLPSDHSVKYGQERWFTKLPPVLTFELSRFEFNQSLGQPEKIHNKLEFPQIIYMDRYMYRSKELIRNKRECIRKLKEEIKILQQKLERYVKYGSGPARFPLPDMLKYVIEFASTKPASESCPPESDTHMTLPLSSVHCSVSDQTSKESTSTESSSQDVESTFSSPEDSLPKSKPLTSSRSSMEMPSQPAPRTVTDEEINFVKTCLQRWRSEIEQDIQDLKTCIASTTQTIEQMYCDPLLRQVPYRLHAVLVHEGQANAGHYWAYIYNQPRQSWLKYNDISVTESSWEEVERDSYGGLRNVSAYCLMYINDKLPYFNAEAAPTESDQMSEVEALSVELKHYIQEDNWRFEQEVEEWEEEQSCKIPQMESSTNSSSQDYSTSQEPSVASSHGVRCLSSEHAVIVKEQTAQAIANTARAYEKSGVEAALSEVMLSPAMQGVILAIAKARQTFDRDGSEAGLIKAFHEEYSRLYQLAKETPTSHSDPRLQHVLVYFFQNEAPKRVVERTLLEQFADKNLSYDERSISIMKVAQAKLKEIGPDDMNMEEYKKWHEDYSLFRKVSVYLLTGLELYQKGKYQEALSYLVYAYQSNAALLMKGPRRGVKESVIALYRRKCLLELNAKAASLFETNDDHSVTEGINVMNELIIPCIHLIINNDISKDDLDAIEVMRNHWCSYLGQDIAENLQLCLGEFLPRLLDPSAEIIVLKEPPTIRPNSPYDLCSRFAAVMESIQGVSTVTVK
Method in brief: as §1

Measured: log2 ratio of Biotin-Ahx-Ub-VS probe labelling

O=C(CCl)NCCC1COCCO1 (centres undefined)
inactive: USP19 -0.207 | USP24 -0.21 | USP25 -0.158 | USP28 -0.225
